# Compound activity deposited in PubChem by National Center for Advancing Translational Sciences (NCATS).
# HT1080 IDH1KD tx = qHTS for induction of synthetic lethality in tumor cells producing 2HG: qHTS for the HT-1080-IDH1KD cell line. HT-1080 IDH1 knockdown viability, ATP luminescence, 48 h. Potency, µM (doses to about 46.1 µM), inactives show at the top dose activity, negative = toxicity, most hits filed as cytotoxic. 2% of 360,000 active. AID 686971, 2013;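 further: potency means the concentration at half of the fitted maximal effect; 0% = DMSO wells and -100% = cell-free medium wells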
#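 After a 2 h attachment period, IDH1KD HT-1080 cells took pin-transferred compound for 48 h at 37 °C; ATP-based luminescence after 10 min room-temperature reagent incubation reported viability.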
# HT1080-NT tox = qHTS for induction of synthetic lethality in tumor cells producing 2HG: qHTS for the HT-1080-NT fibrosarcoma cell line; HT-1080-NT fibrosarcoma viability, CellTiter-Glo ATP luminescence, 48 h; Potency, µM (titrated, usually from 46.1 µM), for the others: at the top dose activity, negative = less viability, usual class: cytotoxic; 1.6% of 360,000 active;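 further: NT is the 2HG producing partner of a matched IDH1 knockdown line; potency means the concentration at half of the fitted maximal effect; 0% = DMSO-treated cells and -100% = media-only wells without cells; nearly all actives have a fitted effect of over 55% in size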
#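 750 cells/well, RPMI + 5% FBS; 2 h settle, compound pin-transfer, 48 h at 37 degrees C. CellTiter-Glo 10 min RT, luminescence. Normalized to DMSO and media-only wells.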
# IL-1B inflam inh = qHTS for Inhibitors of Inflammasome Signaling: IL-1-beta AlphaLISA Primary Screen | 4.7% of 360,000 active | activity change, % at 57.5 µM | THP-1 LPS/ATP IL-1B secretion, AlphaLISA, 16 h; hits give low values | AID 743279, 2014; in the data active means activity change below about -50%; inconclusive means mostly about -30% to -49%
#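 THP-1 cells pretreated 1 hr with compounds (up to 57.5 uM final), then stimulated with LPS (250 ng/mL final) plus ATP (1.25 mM final); secreted IL-1B measured by AlphaLISA after 16 hr, decreased signal indicating inhibition.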
# 12-LOX inh = Primary qHTS assay for inhibitors of human arachidonate 12S-lipoxygenase (ALOX12): Round 2 | Polyunsaturated fatty acid lipoxygenase ALOX12 (Homo sapiens), P18054 | purified 12hLO, xylenol orange hydroperoxide absorbance | Potency, µM (doses to about 108 µM), without a hit: at the top dose activity change, negative = inhibition, most hits filed as inhibitors | 1.1% of 580,000 active; further: potency means the concentration at half of the fitted maximal effect
# Target sequence (P18054 whole entry, looked up): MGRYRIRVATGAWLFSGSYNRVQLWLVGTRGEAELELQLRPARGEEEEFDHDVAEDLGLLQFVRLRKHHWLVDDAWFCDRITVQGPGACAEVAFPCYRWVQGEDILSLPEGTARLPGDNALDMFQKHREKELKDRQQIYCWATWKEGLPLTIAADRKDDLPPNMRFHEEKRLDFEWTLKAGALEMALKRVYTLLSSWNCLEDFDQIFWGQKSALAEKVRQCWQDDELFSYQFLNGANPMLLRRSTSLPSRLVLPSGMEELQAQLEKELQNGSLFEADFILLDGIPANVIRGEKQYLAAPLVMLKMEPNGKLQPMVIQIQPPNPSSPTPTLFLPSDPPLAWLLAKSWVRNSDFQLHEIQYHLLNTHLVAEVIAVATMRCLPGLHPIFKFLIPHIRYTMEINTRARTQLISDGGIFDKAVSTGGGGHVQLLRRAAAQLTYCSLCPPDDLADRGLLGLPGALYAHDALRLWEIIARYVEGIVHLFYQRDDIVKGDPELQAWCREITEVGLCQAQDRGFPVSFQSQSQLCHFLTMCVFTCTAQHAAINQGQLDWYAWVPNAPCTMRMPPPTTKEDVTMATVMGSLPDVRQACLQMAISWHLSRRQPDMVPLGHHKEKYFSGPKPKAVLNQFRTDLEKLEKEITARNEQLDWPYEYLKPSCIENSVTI
#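 Purified human 12hLO at 150 nM in 25 mM Hepes, 0.01% Triton X-100, pH 7.0, preincubated 15 min at room temperature with compound. Reaction started with 40 uM arachidonic acid, 30 min at room temperature. Hydroperoxide measured by Fe-xylenol orange, 573/405 nm absorbance ratio.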
# TDP1 cell noCPT = qHTS for Inhibitors of human tyrosyl-DNA phosphodiesterase 1 (TDP1): qHTS in cells in absence of CPT; DT40 Tdp1-/- hTDP1 cells, no CPT, ATP luminescence, 48 h; Potency, µM (highest dose often 46.2 µM), without a hit: at the top dose activity change, negative = growth inhibition, usual class: inhibitors; 15% of 420,000 active; further: potency means the concentration at half of the fitted maximal effect; nearly all actives have a fitted effect of over 55% in size
#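 Luminescent ATP content (CellTiter-Glo) served as the growth readout. Knockout chicken DT40 cells expressing human TDP1 were exposed to compounds without camptothecin for a minimum 48 hr at 37 °C.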
# DT40 TDP1 CPT = qHTS for Inhibitors of human tyrosyl-DNA phosphodiesterase 1 (TDP1): qHTS in cells in presence of CPT; chicken DT40 Tdp1-/-;hTDP1 cells + 20 nM CPT, ATP luminescence, 48 h; Potency, µM (top dose mostly 46.2 µM), for inactives: at the highest dose activity change, negative = growth inhibition, usual class: inhibitors; 12% of 420,000 active; AID 686979, 2013; further: potency means the concentration at half of the fitted maximal effect; nearly all actives have a fitted effect of over 55% in size
#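 Chicken DT40 Tdp1-/- cells complemented with human TDP1, 400 cells/well, exposed to compounds plus 20 nM camptothecin for at least 48 h at 37 C; viability read as ATP content by CellTiter-Glo luminescence.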
# * marks the source's active call; other numbers are inactive results; ? = inconclusive; nt = not tested or not shown; [ ] = remark or other dose. This is one part of a sample in which hits are shown more often than they occur. Unless noted, the call rests on the fitted dose curve; in most records, active means well fitted curve in the direction sought with a large enough effect; inconclusive means small, poorly fitted or top-dose-only effect, or another doubt; inactive means no such curve, though single readings can be large; an effect the other way counts as inactive or inconclusive. Unless noted, on the % scale 0 is the no-effect control and ±100 the full control effect.
SMILES,HT1080 IDH1KD tx,HT1080-NT tox,IL-1B inflam inh,12-LOX inh,TDP1 cell noCPT,DT40 TDP1 CPT
c1ccc(-c2noc(-c3ccc(OC4CNC4)cc3)n2)cc1,nt,nt,nt,54%,nt,nt
Cn1c(=O)[nH]c(=O)c2c1nc(N1CCN(Cc3ccccc3)CC1)n2CCc1ccccc1,nt,nt,nt,2%,nt,nt
CCOC(=O)Cn1nc(C)cc1NC(=O)c1cc(OC)c(OC)c(OC)c1,-8%,-29%,-78*,2%,?,?
O=C(NCCN1Cc2ccccc2OC(c2ccsc2)C1)c1cncs1 (stereo not given),nt,nt,nt,27%,-93%,-48%[9.04 µM]
CCN(C(=O)CSc1nnc(Cn2nnc3ccccc32)o1)c1nc(-c2ccccc2)cs1,-7%,0%,-5,0%,?,23µM*
COc1ccc(/C=C/C(=O)N2CCCc3ccccc32)cc1,15%,16%,-5,2%,23µM*,26µM*
CC1(C(=O)Nc2cnc3ccccc3c2)CCN1CCc1ccccc1 (stereo not given),-25%,?,-27,1%,18µM*,?
CC1(C(=O)Nc2cccc3ncccc23)CCN1C(=O)CCc1ccccc1 (stereo not given),22%,-1%,33,5%,?,?
Cc1cc(C)cc(OCC(=O)N(C)CC(=O)Nc2ccc(Cl)c(C(F)(F)F)c2)c1,-24%,-2%,-78*,284%,?,?
CC(C)CC1C(=O)N(Cc2cn(CCC3OCCCO3)nn2)CCS(=O)(=O)N1Cc1ccc(-c2ccc(F)cc2)cc1 (stereo not given),-5%,-12%,2,1%,?,?
CCOc1ccc(-c2cc(C(=O)NC(C)CC)c3ccccc3n2)cc1 (stereo not given),nt,nt,nt,2%,nt,nt
COc1ccc([C@@H]2[C@@H]3C(=O)N(C(C)(C)C)C(=O)[C@@H]3[C@]3(C)C(=O)N(c4ccc(C(F)(F)F)cc4)C(=O)N23)cc1,-1%,8%,-7,1%,16µM*,?
Cc1cccc2cc(-c3ccccc3)c(-c3ccccc3)c[n+]12,?,?,-3,-22%,7.3µM*,8.2µM*
CC12CCC3C(CCC4CC(O)CCC43C)C1CC=C2c1ccccc1 (stereo not given),nt,nt,nt,0%,nt,nt
COc1ccc(-c2cc3nc(C)cc(N4CC(C)CC(C)C4)n3n2)cc1 (stereo not given),-2%[9.24 µM],16%,-12,-2%,18µM*,?
O=C(NCc1ccco1)c1ccc(-c2ccc3nccn3c2)cc1,?,11%,-101*,?,?,23µM*
Cc1cc[n+](CC(=O)c2cccc([N+](=O)[O-])c2)c2ccccc12,-19%,-4%,-2,?,-25%,8%
Cc1cccnc1C1=NOC(Cc2ccccc2)C(=O)N1CCOc1ccc(F)cc1 (stereo not given),3%,-11%,36,16%,23µM*,16µM*
Cc1cccc(C)c1NC(=O)N1CCN(c2nc3ccccc3s2)CC1,?,6%,14,-39%,?,12µM*
COc1cccc(-n2nnnc2SCC(=O)NCc2ccc3c(c2)OCO3)c1,-2%,-8%,0,-2%[57.4 µM],-19%,?
O=C(c1cccs1)N1CCCC(c2nc3c(nnn3Cc3c(Cl)cccc3Cl)c(=O)[nH]2)C1 (stereo not given),-7%,-8%,-25,-18%,?,?
